# Data published in the supplement of paper PMC8728848.
# The full list was thinned out, with the strongest signals kept by preference.
# B1: B3GalT2 (Rattus norvegicus) (protein)
# chain: LMLQWRRRHCCFAKMSWNAKRSLFRTHLMGVLSLVFLFAMFLFFNHHDWLPGRPGFKENPVTYTFRGFRSTKTETNQSSLRNIWKEVVPQTLRPQTATNSNNTELSPQGVTGLENTLSANGSIYNEKGTGHPNSYHFKYIINEPEKCQEKSPFLILLIAAEPGQIEARRAIRQTWGNETLAPGIQITRIFLLGISIKLNGYLQHAIQEESIQYHDIIQQEYLDTYYNLTIKTLMGMNWVATYCPHTPYVMKTDSDMFVNTEYLIHKLLKPDLPPRHNYFTGYLMRGYAPNRNKDSKWYMPPDLYPSERYPVFCSGTGYVFSGDLAEKIFKVSLGIRRLHLEDVYVGICLAKLRVDPVPPPNEFVFNHWRVSYSSCKYSHLITSHQFQPSELIKYWNHLQQNKHNACVNAAKEKAGRYRHRKLH
# How the values were obtained:
# Assay in all cases: glycan array binding signal (z-score within array); higher = stronger binding
# Details in all cases: glycan notation: IUPAC condensed, linker removed
# Fuc(a1-2)Gal(b1-3)GlcNAc = target: Fuc(a1-2)Gal(b1-3)GlcNAc
# Method in brief: (§1)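 Glycan array binding is given as a within-array Z-score, which can be read as non-binding when negative. The arrays, 3228 of them, came from the Consortium for Functional Glycomics database and were retained only where the protein sequence was available. Z-scores were averaged across arrays of the same protein sequence at different concentrations or buffers and across linkers.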
# [1] = target: Fuc(a1-2)Gal(b1-3)GlcNAc6S
# Method in brief: as §1
# Fuc(a1-2)Gal(b1-4)Glc = target: Fuc(a1-2)Gal(b1-4)Glc
# Method in brief: as §1
# [2] = target: Fuc(a1-2)Gal(b1-4)GlcNAc(b1-3)GalNAc
# Method in brief: as §1
# [3] = target: Fuc(a1-2)Gal(b1-4)[Fuc(a1-3)]GlcNAc(b1-2)[Fuc(a1-2)Gal(b1-4)[Fuc(a1-3)]GlcNAc(b1-4)]Man(a1-3)[Fuc(a1-2)Gal(b1-4)[Fuc(a1-3)]GlcNAc(b1-2)Man(a1-6)]Man(b1-4)GlcNAc(b1-4)GlcNAc
# Method in brief: as §1
# [4] = target: Fuc(a1-2)Gal6S(b1-3)GlcNAc
# Method in brief: as §1
# [5] = target: Fuc(a1-2)[GalNAc(a1-3)]Gal(b1-3)GlcNAc(b1-2)Man(a1-3)[Fuc(a1-2)[GalNAc(a1-3)]Gal(b1-3)GlcNAc(b1-2)Man(a1-6)]Man(b1-4)GlcNAc(b1-4)GlcNAc
# Method in brief: as §1
# [6] = target: Fuc(a1-2)[GalNAc(b1-3)]Gal
# Method in brief: as §1
# [7] = target: Fuc(a1-3)[Gal(b1-4)]GlcNAc(b1-3)Gal(b1-4)[Fuc(a1-3)]GlcNAc(b1-3)Gal(b1-4)[Fuc(a1-3)]GlcNAc
# Method in brief: as §1
# [8] = target: Fuc(a1-3)[Gal3S(b1-4)]Glc
# Method in brief: as §1
# [9] = target: Fuc(a1-3)[GalNAc(b1-4)]GlcNAc6S
# Method in brief: as §1
# [10] = target: Gal(a1-3)Gal(b1-4)GlcNAc(b1-2)Man
# Method in brief: as §1
# [11] = target: Gal(a1-3)[Gal(a1-4)]Gal(b1-4)GlcNAc
# Method in brief: as §1
# [12] = target: Gal(b1-3)GalNAc(a1-3)[Fuc(a1-2)]Gal(b1-4)Glc
# Method in brief: as §1
# [13] = target: Gal(b1-3)GlcNAc(b1-2)Man(a1-3)[Gal(b1-3)GlcNAc(b1-2)Man(a1-6)]Man(b1-4)GlcNAc(b1-4)[Fuc(a1-6)]GlcNAc
# Method in brief: as §1
# [14] = target: Gal(b1-3)GlcNAc(b1-2)Man(a1-3)[GlcNAc(b1-4)][Gal(b1-3)GlcNAc(b1-2)Man(a1-6)]Man(b1-4)GlcNAc(b1-4)GlcNAc
# Method in brief: as §1
# [15] = target: Gal(b1-3)GlcNAc(b1-3)Gal(b1-4)GlcNAc(b1-3)Gal(b1-4)GlcNAc(b1-2)[Gal(b1-3)GlcNAc(b1-3)Gal(b1-4)GlcNAc(b1-3)Gal(b1-4)GlcNAc(b1-6)]Man(a1-6)[Gal(b1-3)GlcNAc(b1-3)Gal(b1-4)GlcNAc(b1-3)Gal(b1-4)GlcNAc(b1-2)Man(a1-3)]Man(b1-4)GlcNAc(b1-4)[Fuc(a1-6)]GlcNAc
# Method in brief: as §1
# [16] = target: Gal(b1-3)GlcNAc(b1-3)GalNAc
# Method in brief: as §1
# [17] = target: Gal(b1-3)GlcNAc(b1-6)[Gal(b1-3)]GalNAc
# Method in brief: as §1
# [18] = target: Gal(b1-4)GlcNAc(b1-2)Man(a1-3)[Gal(b1-4)GlcNAc(b1-2)Man(a1-6)]Man(b1-4)GlcNAc(b1-4)GlcNAc
# Method in brief: as §1
# [19] = target: Gal(b1-4)GlcNAc(b1-2)Man(a1-3)[GlcNAc(b1-2)Man(a1-6)]Man(b1-4)GlcNAc(b1-4)GlcNAc
# Method in brief: as §1
# [20] = target: Gal(b1-4)GlcNAc(b1-3)Gal(b1-4)GlcNAc
# Method in brief: as §1
# Gal3S(b1-3)GalNAc = target: Gal3S(b1-3)GalNAc
# Method in brief: as §1
# Gal6S(b1-3)GlcNAc = target: Gal6S(b1-3)GlcNAc
# Method in brief: as §1
# Gal6S(b1-4)GlcNAc = target: Gal6S(b1-4)GlcNAc
# Method in brief: as §1
# GalNAc(a1-3)GalNAc = target: GalNAc(a1-3)GalNAc
# Method in brief: as §1
# [21] = target: GalNAc(a1-3)GalNAc(b1-3)Gal(a1-4)Gal(b1-4)Glc
# Method in brief: as §1
# [22] = target: GalNAc(b1-3)Gal(a1-4)Gal(b1-4)GlcNAc(b1-3)Gal(b1-4)Glc
# Method in brief: as §1
# [23] = target: GlcNAc(b1-3)Gal(b1-4)GlcNAc(b1-2)Man(a1-3)[GlcNAc(b1-3)Gal(b1-4)GlcNAc(b1-2)Man(a1-6)]Man(b1-4)GlcNAc(b1-4)GlcNAc
# Method in brief: as §1
# [24] = target: GlcNAc(b1-3)Gal(b1-4)GlcNAc(b1-3)Gal(b1-4)GlcNAc(b1-3)Gal(b1-4)GlcNAc(b1-3)Gal(b1-4)GlcNAc(b1-2)[GlcNAc(b1-3)Gal(b1-4)GlcNAc(b1-3)Gal(b1-4)GlcNAc(b1-3)Gal(b1-4)GlcNAc(b1-3)Gal(b1-4)GlcNAc(b1-6)]Man(a1-6)[GlcNAc(b1-3)Gal(b1-4)GlcNAc(b1-3)Gal(b1-4)GlcNAc(b1-3)Gal(b1-4)GlcNAc(b1-3)Gal(b1-4)GlcNAc(b1-2)Man(a1-3)]Man(b1-4)GlcNAc(b1-4)[Fuc(a1-6)]GlcNAc
# Method in brief: as §1
# Kdn(a2-3)Gal(b1-4)GlcNAc = target: Kdn(a2-3)Gal(b1-4)GlcNAc
# Method in brief: as §1
# Man(a1-2)Man(a1-3)Man = target: Man(a1-2)Man(a1-3)Man
# Method in brief: as §1
# [25] = target: Man(a1-2)Man(a1-3)[Man(a1-2)Man(a1-6)]Man(a1-6)[Man(a1-2)Man(a1-2)Man(a1-3)]Man(b1-4)GlcNAc(b1-4)GlcNAc
# Method in brief: as §1
# [26] = target: Neu5Ac(a2-3)Gal(b1-3)GalNAc(b1-3)Gal(a1-4)Gal(b1-4)Glc
# Method in brief: as §1
# [27] = target: Neu5Ac(a2-3)Gal(b1-4)GlcNAc
# Method in brief: as §1
# [28] = target: Neu5Ac(a2-3)Gal(b1-4)GlcNAc(b1-2)Man(a1-3)[GlcNAc(b1-4)][Neu5Ac(a2-3)Gal(b1-4)GlcNAc(b1-2)Man(a1-6)]Man(b1-4)GlcNAc(b1-4)GlcNAc
# Method in brief: as §1
# [29] = target: Neu5Ac(a2-3)Gal(b1-4)GlcNAc(b1-2)Man(a1-3)[Neu5Ac(a2-3)Gal(b1-4)GlcNAc(b1-2)Man(a1-6)]Man(b1-4)GlcNAc(b1-4)GlcNAc
# Method in brief: as §1
# [30] = target: Neu5Ac(a2-3)Gal(b1-4)[Fuc(a1-3)]GlcNAc6S
# Method in brief: as §1
# Neu5Ac(a2-3)GalNAc = target: Neu5Ac(a2-3)GalNAc
# Method in brief: as §1
# Neu5Ac(a2-6)Gal = target: Neu5Ac(a2-6)Gal
# Method in brief: as §1
# [31] = target: Neu5Ac(a2-6)Gal(b1-4)GlcNAc(b1-2)Man(a1-6)[Man(a1-3)]Man(b1-4)GlcNAc(b1-4)GlcNAc
# Method in brief: as §1
# [32] = target: Neu5Ac(a2-6)Gal(b1-4)GlcNAc(b1-2)[Neu5Ac(a2-6)Gal(b1-4)GlcNAc(b1-4)]Man(a1-3)[GlcNAc(b1-4)][Neu5Ac(a2-6)Gal(b1-4)GlcNAc(b1-2)[Neu5Ac(a2-6)Gal(b1-4)GlcNAc(b1-6)]Man(a1-6)]Man(b1-4)GlcNAc(b1-4)GlcNAc
# Method in brief: as §1
# [33] = target: Neu5Ac(a2-6)Gal(b1-4)GlcNAc(b1-2)[Neu5Ac(a2-6)Gal(b1-4)GlcNAc(b1-4)]Man(a1-3)[GlcNAc(b1-4)][Neu5Ac(a2-6)Gal(b1-4)GlcNAc(b1-4)Man(a1-6)]Man(b1-4)GlcNAc(b1-4)GlcNAc
# Method in brief: as §1
# [34] = target: Neu5Ac(a2-6)Gal(b1-4)GlcNAc(b1-3)Gal(b1-4)GlcNAc(b1-3)Gal(b1-4)GlcNAc(b1-2)Man(a1-3)[Neu5Ac(a2-6)Gal(b1-4)GlcNAc(b1-3)Gal(b1-4)GlcNAc(b1-3)Gal(b1-4)GlcNAc(b1-2)Man(a1-6)]GalNAc
# Method in brief: as §1
# [35] = target: Neu5Ac(a2-6)Gal(b1-4)GlcNAc(b1-3)[Neu5Ac(a2-6)Gal(b1-4)GlcNAc(b1-6)]GalNAc
# Method in brief: as §1
# [36] = target: Neu5Gc(a2-3)Gal(b1-4)[Fuc(a1-3)]GlcNAc
# Method in brief: as §1
binder,measurement,setting,value
B1,glycan array binding signal (z-score),Fuc(a1-2)Gal(b1-3)GlcNAc,0.359
same,glycan array binding signal (z-score),[1],-0.012
same,glycan array binding signal (z-score),Fuc(a1-2)Gal(b1-4)Glc,-0.322
same,glycan array binding signal (z-score),[2],0.324
same,glycan array binding signal (z-score),[3],-0.914
same,glycan array binding signal (z-score),[4],0.207
same,glycan array binding signal (z-score),[5],-0.832
same,glycan array binding signal (z-score),[6],3.23
same,glycan array binding signal (z-score),[7],-0.328
same,glycan array binding signal (z-score),[8],0.499
same,glycan array binding signal (z-score),[9],2.41
same,glycan array binding signal (z-score),[10],-0.684
same,glycan array binding signal (z-score),[11],0.28
same,glycan array binding signal (z-score),[12],-0.035
same,glycan array binding signal (z-score),[13],-0.68
same,glycan array binding signal (z-score),[14],-0.55
same,glycan array binding signal (z-score),[15],2.97
same,glycan array binding signal (z-score),[16],0.129
same,glycan array binding signal (z-score),[17],0.217
same,glycan array binding signal (z-score),[18],-0.8
same,glycan array binding signal (z-score),[19],-0.763
same,glycan array binding signal (z-score),[20],0.439
same,glycan array binding signal (z-score),Gal3S(b1-3)GalNAc,0.283
same,glycan array binding signal (z-score),Gal6S(b1-3)GlcNAc,2.69
same,glycan array binding signal (z-score),Gal6S(b1-4)GlcNAc,-0.022
same,glycan array binding signal (z-score),GalNAc(a1-3)GalNAc,-0.798
same,glycan array binding signal (z-score),[21],-0.606
same,glycan array binding signal (z-score),[22],-0.596
same,glycan array binding signal (z-score),[23],-0.524
same,glycan array binding signal (z-score),[24],-1.04
same,glycan array binding signal (z-score),Kdn(a2-3)Gal(b1-4)GlcNAc,2.76
same,glycan array binding signal (z-score),Man(a1-2)Man(a1-3)Man,0.139
same,glycan array binding signal (z-score),[25],-0.337
same,glycan array binding signal (z-score),[26],-0.318
same,glycan array binding signal (z-score),[27],1.9
same,glycan array binding signal (z-score),[28],0.483
same,glycan array binding signal (z-score),[29],1.88
same,glycan array binding signal (z-score),[30],0.576
same,glycan array binding signal (z-score),Neu5Ac(a2-3)GalNAc,2.8
same,glycan array binding signal (z-score),Neu5Ac(a2-6)Gal,2.53
same,glycan array binding signal (z-score),[31],0.005
same,glycan array binding signal (z-score),[32],2.01
same,glycan array binding signal (z-score),[33],1.82
same,glycan array binding signal (z-score),[34],2.1
same,glycan array binding signal (z-score),[35],-1.14
same,glycan array binding signal (z-score),[36],-0.164
